# PubChem BioAssay
# The source made the active and inactive calls.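 The calls were made as follows, unless noted: active = compounds that lower viability of the colon cancer cells in the luminescence readout, with no numeric limit stated; inactive = the rest.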
# What was measured:
# [1] = stimulators of nuclear beta-catenin in C2C12, primary screen, imaging, WNT3A-conditioned medium, mouse C2C12, NPC library (AID 1117326; in the data active = nuclear beta-catenin stimulation mostly above about 4.2%, no sharp cut-off; inactive = mostly below about 10%; also: reference of the scale not given here); conditions: stronger effect = higher value
# [2] = stimulators of insulin release from INS-1E, primary screen, cell-based, 5 mM glucose, NPC library (AID 1117329;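 active = compound raises insulin release from rat beta cells at 5 mM glucose, no numeric limit stated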; also: reference of the scale not given here); conditions: rat INS-1E insulin secretion, at 10 µM, stronger effect = higher value
# [3] = growth inhibition of GSK3B-pretreated HCT116 cells – cell-based, CellTiter-Glo, 0.2 to 20 µM (AID 1117336;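 active = compounds lowering colon cancer cell viability after pretreatment blocking the GSK3B kinase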); conditions: HCT116 viability after GSK3B inhibitor, at 20 µM, stronger effect = higher value
# [4] = inhibition of endothelial tube formation, primary screen, imaging, VEGF stimulated, CD31 staining, tube area, NPC library (AID 1117340;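 active = compound that reduces growth-factor-driven endothelial tube area in a mixed cell culture, no cutoff stated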); conditions: VEGF-stimulated ADSC/ECFC co-culture, at 10 µM, stronger effect = higher value
# [5] = glucagon-like peptide 1 release enhancers, primary assay, NCI-H716 cell line, NPC library (AID 1117341;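 active = compound raises GLP1 secretion from the human gut endocrine cells, with no numeric limit stated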; also: reference of the scale not given here); conditions: NCI-H716 cells, at 10 µM, stronger effect = higher value
# [6] = HCT116 colon cancer cell growth inhibition, primary screen, CellTiter-Glo luminescence, NPC library (AID 1117342;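 active = compounds that lower survival of HCT116 colon cancer cells in the luminescence readout, no numeric limit stated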); conditions: at 20 µM (top of the series)
# [7] = CellTiter-Glo luminescent readout of SW480 viability loss, NPC library primary (AID 1117343); conditions: CellTiter-Glo luminescence; at 20 µM (top of the series)
# [8] = decreased DLD-1 cellular survival, CellTiter-Glo luminescent readout, NPC compound collection, primary HTS (AID 1117346;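 active = compounds that lower survival of DLD-1 colon cancer cells in the luminescence readout, no cutoff given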); conditions: DLD-1 viability, CellTiter-Glo luminescence; at 20 µM (top of the series)
SMILES,nuclear beta-catenin stimulation ([1]; at 10 µM),"nuclear beta-catenin stimulation ([1]; stimulation, at 2 µM)",insulin secretion stimulation [2],viability decrease [3],tube area decrease [4],GLP1 secretion stimulation [5],inhibition of viability [6],viability decrease (inhibition) [7],viability decrease (inhibition) [8]
O=C(c1ccco1)N1CCNCC1,4.5% (inactive),-0.4%,0.1% (inactive),-3.6% (inactive),-16.6% (inactive),-0.5% (inactive),-8.9% (inactive),-21.1% (inactive),5.4% (inactive)
Nc1nnnn1-c1ccccc1,-0.2% (inactive),0.5%,-1.6% (inactive),-7.65% (inactive),-14.5% (inactive),2.4% (inactive),5.4% (inactive),56.4% (active),-1.05% (inactive)
C[C@H]1C[C@H]2[C@@H]3CCC4=CC(=O)C=C[C@]4(C)[C@@]3(Cl)[C@@H](O)C[C@]2(C)[C@@]1(O)C(=O)CO,0.9% (inactive),0.5%,6.9% (inactive),-136% (inactive),14.4% (inactive),-0.3% (inactive),15.8% (inactive),70.7% (active),13.2% (inactive)
CC[N+](CC)(CC)CCOC(=O)C(C1CCCC1)C1CCCC1,1.2% (inactive),2%,0.5% (inactive),28.7% (inactive),8.3% (inactive),1.6% (inactive),21.8% (inactive),-14.4% (inactive),4.1% (inactive)
CCCCCCCCCCCCCCCCCCN(C)C,-0.6% (inactive),-1.1%,0.9% (inactive),1.2% (inactive),-8% (inactive),-0.1% (inactive),43.3% (inactive),-27.7% (inactive),-0.1% (inactive)
CCOc1cc(OCC)c(C(=O)CCC(=O)O)cc1OCC,-1.4% (inactive),0.2%,0.5% (inactive),-11.3% (inactive),3.4% (inactive),-1.3% (inactive),11.4% (inactive),0.4% (inactive),3.7% (inactive)
NC(=O)NS(=O)(=O)c1ccc(Cl)cc1,1.1% (inactive),16.9%,3.4% (inactive),-3.8% (inactive),-14.2% (inactive),-1.2% (inactive),2.5% (inactive),-13.4% (inactive),-2.8% (inactive)
O=C1Nc2ccccc2C1(c1ccc(O)cc1)c1ccc(O)cc1,-0.4% (inactive),-1.6%,0.6% (inactive),54.5% (active),16.2% (inactive),5.4% (inactive),71.7% (active),38.2% (inactive),56.5% (active)
O=C(O)Cc1csc(-c2ccc(Cl)cc2)n1,-0.7% (inactive),-0.2%,0.4% (inactive),-4.4% (inactive),0.8% (inactive),-2.9% (inactive),-9.9% (inactive),-3.2% (inactive),-11% (inactive)
COC(=O)C1=C(C)NC(COC(N)=O)=C(C(=O)OC(C)C)C1c1cccc(Cl)c1Cl (centres undefined),35.5% (inactive),0.7%,8.1% (inactive),94.6% (active),23.2% (inactive),0.3% (inactive),99.8% (active),123% (active),68.5% (active)
CCC(C(=O)OCCN(CC)CC)c1ccccc1 (centres undefined),1.2% (inactive),-0.6%,1.3% (inactive),-8.4% (inactive),-11.9% (inactive),-2.1% (inactive),-0.3% (inactive),4.5% (active),-11.1% (inactive)
CCOC(=O)c1ccc(O)c(O)c1,4.9% (inactive),3.4%,4% (inactive),88.4% (active),24% (inactive),-0.3% (inactive),63.9% (active),77.7% (active),56.4% (active)
CCC(C(=O)OCCN1CCOC(c2ccccc2)C1C)c1ccccc1 (centres undefined),1% (inactive),1.6%,1.7% (inactive),-40.8% (inactive),3.7% (inactive),5.9% (inactive),15.8% (inactive),-0.4% (inactive),22.2% (inactive)
C#Cc1ccc(-c2ccccc2F)cc1,-1.3% (inactive),-2.1%,0.3% (inactive),-3.5% (inactive),7.2% (inactive),-0.7% (inactive),0.6% (inactive),-12.8% (inactive),18.8% (inactive)
O=C(O)CNC(=O)c1ccccc1,1.3% (inactive),1.4%,-1.9% (inactive),-9.35% (inactive),-7.6% (inactive),4% (inactive),-1.6% (inactive),24.7% (inactive),2.1% (inactive)
Nc1ncnc(Nc2ccccc2)n1,0.5% (inactive),0.6%,-1.2% (inactive),3.65% (inactive),-16% (inactive),-0.9% (inactive),2.7% (inactive),51.8% (active),19.1% (inactive)

SMILES,nuclear beta-catenin stimulation ([1]; at 10 µM),"nuclear beta-catenin stimulation ([1]; stimulation, at 2 µM)",insulin secretion stimulation [2],viability decrease [3],tube area decrease [4],GLP1 secretion stimulation [5],inhibition of viability [6],viability decrease (inhibition) [7],viability decrease (inhibition) [8]
CCCCCCCC/C=C/C(=O)O,1.3% (inactive),0.6%,1.9% (inactive),-52.2% (inactive),-10.1% (inactive),-3.8% (inactive),5.93% (inactive),85.3% (active),45% (inactive)
CO/N=C(\C(=O)O)c1csc(NC(=O)CCl)n1,0.7% (inactive),2.9%,1.4% (inactive),16.2% (inactive),-12.1% (inactive),1.7% (inactive),-2% (inactive),-1.7% (inactive),-2.1% (inactive)
NS(=O)(=O)c1cc2c(cc1Cl)CN(C1CCCCC1)C2=O,-0.9% (inactive),-0.3%,-0.2% (inactive),-0.4% (inactive),-3.4% (inactive),1.4% (inactive),-2.17% (inactive),-0.2% (inactive),-3.8% (inactive)
OC1(c2ccc(Cl)cc2)CCNCC1,-0.1% (inactive),-1.2%,6.1% (inactive),13.1% (inactive),7.8% (inactive),1.3% (inactive),23.2% (inactive),30.5% (inactive),8.8% (inactive)
CCCC(O)C(CC)CO (centres undefined),-0.6% (inactive),1.4%,-1.8% (inactive),-18.3% (inactive),16.6% (inactive),-0.4% (inactive),3.33% (inactive),2.8% (inactive),2.4% (inactive)
CC(C)(C)C(=O)NCCCC(=O)O,-1.1% (inactive),2.4%,2.7% (inactive),-7.9% (inactive),2% (inactive),-3.9% (inactive),-1.1% (inactive),-0.2% (inactive),-16.7% (inactive)
N=C(N)c1ccc(OCCCOc2ccc(C(=N)N)cc2)cc1,-2.3% (inactive),-0.9%,2.7% (inactive),-29.9% (inactive),-17.1% (inactive),-1.7% (inactive),7.1% (inactive),9.5% (inactive),-2.6% (inactive)
CCOC(=O)c1cccc(N)c1,-0.3% (inactive),-1.1%,1.3% (inactive),4.6% (inactive),-29.7% (inactive),-4.7% (inactive),-7.9% (inactive),35.4% (inactive),4.45% (inactive)
Oc1ccc(C(O)CNCCCCCCNCC(O)c2ccc(O)c(O)c2)cc1O (centres undefined),-0.7% (inactive),-2.3%,1.65% (inactive),76.1% (active),-0.1% (inactive),4.5% (inactive),43% (inactive),42.9% (inactive),40.4% (inactive)
Cc1ccc(S(=O)(=O)NC(=O)NC2CCCC2)cc1,0.2% (inactive),0.6%,15.2% (inactive),-1.25% (inactive),-10.7% (inactive),-0.4% (inactive),-18.5% (inactive),44.9% (inactive),9.95% (inactive)
O=S(=O)(O)c1ccc2c(N=Nc3ccc(S(=O)(=O)O)c4ccccc34)c(O)c(S(=O)(=O)O)cc2c1,0.7% (inactive),0.1%,2.6% (inactive),0% (inactive),11.5% (inactive),-3.9% (inactive),2.8% (inactive),19.3% (inactive),6.8% (inactive)
CC[N+]1(CC)CCC(=C(c2ccccc2)c2ccccc2)C1C (centres undefined),-1.3% (inactive),-2.2%,1.7% (inactive),-4.6% (inactive),-9.4% (inactive),3.8% (inactive),22.7% (inactive),1.6% (inactive),34.6% (inactive)
CCCCCCCCCCCC(=O)[O][Sn]([CH2]CCC)([CH2]CCC)[O]C(=O)CCCCCCCCCCC,75.9% (active),7.2%,0% (inactive),-72% (inactive),94.7% (active),49% (active),5.07% (inactive),133% (active),101% (active)
CN(C)CCOc1ccccc1Cc1ccccc1,-1.8% (inactive),2.3%,22% (active),-14% (inactive),4.9% (inactive),-5.1% (inactive),11.4% (inactive),34% (inactive),0.8% (inactive)
CCOC(=O)[C@H](CCc1ccccc1)N[C@@H](C)C(=O)N(CC(=O)O)C1Cc2ccccc2C1,1% (inactive),0.4%,1.15% (inactive),-0.3% (inactive),4.9% (inactive),3.1% (inactive),10.2% (inactive),-7.1% (inactive),-2.9% (inactive)
